# RXFP1 antag = blocks the human relaxin receptor RXFP1. activity change, negative = inhibition, % at 57.5 µM. HEK293-RXFP1, relaxin-stimulated cAMP HTRF, 30 min; hits give low values. AID 1259400. 350,000 compounds, 0.59% hits;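 active means activity change of -60% or lower, but not beyond a set lower limit; inconclusive means change between -60% and -40%, or beyond the set limit; inactive means change above -40%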; further: on the % scale 0 is the no-effect control and ±100 the full control effect
# Target sequence (Q9HBX9 whole entry, looked up): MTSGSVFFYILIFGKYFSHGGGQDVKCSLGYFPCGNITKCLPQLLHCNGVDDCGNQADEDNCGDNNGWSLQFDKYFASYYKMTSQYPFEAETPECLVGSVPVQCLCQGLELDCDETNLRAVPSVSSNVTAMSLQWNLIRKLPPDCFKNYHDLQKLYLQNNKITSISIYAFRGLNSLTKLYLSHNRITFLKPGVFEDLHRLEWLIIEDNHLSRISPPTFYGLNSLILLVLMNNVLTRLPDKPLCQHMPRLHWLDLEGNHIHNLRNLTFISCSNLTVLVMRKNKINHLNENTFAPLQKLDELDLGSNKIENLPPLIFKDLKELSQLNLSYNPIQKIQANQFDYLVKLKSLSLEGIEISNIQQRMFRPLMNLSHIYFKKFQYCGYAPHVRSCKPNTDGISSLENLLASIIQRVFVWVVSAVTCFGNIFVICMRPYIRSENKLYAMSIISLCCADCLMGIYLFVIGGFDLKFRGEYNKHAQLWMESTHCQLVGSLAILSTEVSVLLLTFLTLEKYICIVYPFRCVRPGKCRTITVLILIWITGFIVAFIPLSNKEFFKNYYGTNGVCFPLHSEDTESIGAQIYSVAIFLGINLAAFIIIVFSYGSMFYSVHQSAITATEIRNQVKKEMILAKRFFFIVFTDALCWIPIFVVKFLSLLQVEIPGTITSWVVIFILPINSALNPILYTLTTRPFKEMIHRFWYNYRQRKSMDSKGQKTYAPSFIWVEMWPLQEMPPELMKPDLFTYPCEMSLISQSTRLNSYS
# RXFP1 agonist = activates the human relaxin receptor RXFP1 | Q9HBX9 | HEK293T-RXFP1 cAMP TR-FRET, 30 min; response scale: percent of porcine relaxin response, buffer zero | Potency, µM (series often up to 57.5 µM), inactives show top-dose activation, most hits filed as activators | 370,000 compounds, 0.3% hits; active means well fitted activation curve with a large enough effect; inconclusive means small, poorly fitted or top-dose-only effect; further: potency means the concentration at half of the fitted maximal effect; on the % scale 0 is the no-effect control and ±100 the full control effect; nearly all actives have a fitted effect of over 60% in size
#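 HEK293 cells stably expressing RXFP1, treated 30 min at 37C with compounds plus PDE4 inhibitor Ro 20174; cAMP measured by HTRF TR-FRET. Normalized to buffer and 29 nM porcine relaxin; EC50 by Hill fit.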
# pAkt inh = Akt phosphorylation inhibition. 360,000 compounds, 0.32% hits. activity change, % for hits at 50 µM. Neuro2A IGF-stimulated pAkt S473 HTRF, 20 min; hits give low values; in the data active means activity change below about -80%; inconclusive means mostly about -51% to -80%; further: on the % scale 0 is the no-effect control and ±100 the full control effect
#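 Neuro2A cells in DMEM with 0.5% FBS, overnight at 37 deg C, given compound at single 50 µM final, then IGF (6 nM final) for 20 min at 37 deg C. Lysed; phospho-Akt Ser473 by HTRF after 24 h, 665/615 ratio.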
# gsp agonist = agonists of gsp mutant (McCune-Albright syndrome); gsp mutant cells, cAMP HTRF, 30 min; Potency, µM (highest dose often 76.9 µM), without a hit: top-dose activation (cAMP increase), usual class: activators; 340,000 compounds, 0.13% hits; AID 624287; active means well fitted activation curve with a large enough effect; inconclusive means small, poorly fitted or top-dose-only effect, or another doubt; inactive means no such curve, though single readings can be large or run the other way; cell line not stated here;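 further: phosphodiesterase inhibitor Ro 20-1724 added with compounds to block cAMP breakdown; potency means the concentration at half of the fitted maximal effect; nearly all actives have a fitted effect of over 60% in size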
#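 Cells in DMEM/10% FBS with G418 were pretreated with compounds in DMSO plus […] (300 uM stock) for 30 min at 37C. cAMP was measured by HTRF (cAMP-d2 plus anti-cAMP antibody-K) after 30 min at room temperature.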
# gsp antagonist = antagonists of gsp mutant (McCune-Albright syndrome); gsp-mutant cells, cAMP HTRF, 30 min; Potency, µM (series often up to 76.9 µM), for inactives: at the highest dose activity change, negative = inhibition, usual class: inhibitors; 340,000 compounds, 0.4% hits; calls by dose curve; cell line not stated here;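 further: intracellular cAMP measured with PDE inhibitor Ro 20-1724 present during compound exposure; potency means the concentration at half of the fitted maximal effect; on the % scale 0 is the no-effect control and ±100 the full control effect; nearly all actives have a fitted effect of over 65% in size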
#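 Cells, 2000/well, grown 16–24 h in DMEM 10% FBS with 0.5 mg/ml G418, then compounds plus […] (300 uM addition stock), 30 min at 37C. cAMP read by HTRF (cAMP-d2 and anti-cAMP antibody-K in lysis buffer) after 30 min RT.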
# Active calls of the source: *; i = inactive; u = inconclusive; x = not tested or not shown; ! = not active in a repeat; [ ] = another dose, or the depositor's remark. A selection: hits, their analogues and other compounds. The true share with any hit is near 1.2%.
SMILES,RXFP1 antag,RXFP1 agonist,pAkt inh,gsp agonist,gsp antagonist
CC(C)c1ccc(/C=N/n2nnnc2Nc2ccccc2)cc1,-8,-1%,i,-1%,6%
CCOC(=O)c1cccc(NC(=O)Cc2ccc(NC(=O)N3CCCCc4ccccc43)cc2)c1,x,-1%,x,x,x
CCN1CCCC1CN (centres undefined),7,x,x,x,x
CC1=C(C(=O)Nc2cc(C(=O)N3CCN(c4cccc(C)c4C)CC3)ccc2C)SCCO1,u,0%,i,13%,50µM*
CCOc1ccc(N2CC(C(=O)NCCc3ccc(OC)c(OC)c3)CC2=O)cc1 (centres undefined),-2,2%,-107%*,21%,2%
Cn1c2ccccc2c2cc(/C=N/NC(=O)c3ccc(O)cc3O)ccc21,-3,3%,i,20%,u
C/C(=N/OC(=O)c1ccc(C)cc1)C(=O)c1ccc(Br)cc1,4,-2%,i,-8%,-5%
Cc1cccc(N(CC(N)=O)C2SC(=O)NC2=O)c1 (centres undefined),-17,3%,-106%*,-4%,2%
CCCOc1ccc(CC(=O)NCc2ccco2)cc1OC,-7,2%,i,-16%,-9%
CCOc1ccc(NC(=O)Cn2nc(-c3ccccc3Cl)n(CC)c2=S)cc1,3,0%,i,u,-2%
COc1cc(C)c(C(=O)CC(=O)c2c(C)cc(OC)cc2C)c(C)c1,-66*,x,i,11%,-5%
Cc1onc(-c2ccc(Cl)cc2Cl)c1-c1csc(N/N=C/c2ccccc2Cl)n1,-69*,0%,i,5%,-6%
CC(C)Cn1c(N)c(C(=O)COC(=O)c2ccccc2Cl)c(=O)n(C)c1=O,-7,1%,i,-40%,-33%
CC(C)(C)c1nnc(NS(=O)(=O)c2ccccc2)s1,-4,x,x,x,x
COC(=O)c1cc(C)nc2c1c(=O)nc(SCc1c(C)cc(C)cc1C)n2C1CC1,-18,3%,x,x,x
O=C(NC1CCCCC1)c1ccc(CSc2nc3cccnc3n2Cc2ccc(F)cc2)cc1,3,u,x,x,x
Cc1cc(C)nc(SCc2cc(=O)c(OC(=O)c3ccc(Cl)c([N+](=O)[O-])c3)co2)n1,-3,5%,i,-38%,35µM*
CCCc1nnc(NC(=O)Cc2coc3c(C)c(C)ccc23)s1,-14,1%,x,x,x
CC(NCc1cccc(OCc2ccccc2)c1)C(O)c1ccccc1 (centres undefined),-1,0%,i,-15%,9%
Cc1nn(-c2cccc(Cl)c2)c2c1C(c1cccnc1)C(C#N)=C(N)O2 (centres undefined),-19,1%,i,u,-6%
Cc1ccc(C)c(CSc2cn(CC(=O)N3CCCC3)c3ccccc23)c1,-74*,18%,x,x,x
CCN(CC)c1ccc(NC(=O)Nc2cccc3ccccc23)cc1,-22,-2%,i,3%[15.4 µM],-16%
COCCn1cc(-c2csc(N)n2)c2ccccc21,1,-1%,i,-32%,1%
CCOc1ccccc1N(CC(=O)Nc1ccc(S(=O)(=O)N2CCOCC2)cc1)S(=O)(=O)c1ccccc1,-1,-1%,-127%*,-3%,u
CC1CCc2cc(F)ccc2N1C(=O)CSc1nnc2c(n1)[nH]c1ccccc12 (centres undefined),-62*,0%,i,0%[15.4 µM],-25%
SMILES,RXFP1 antag,RXFP1 agonist,pAkt inh,gsp agonist,gsp antagonist
CCOC(=O)c1cnc(-n2nc(C)cc2C)nc1NCc1ccccc1,-25,1%,i,5%,35µM*
O=C(NC(=S)NCCN1CCOCC1)c1ccc(F)cc1,-8,-1%,i,u,4%
Cc1cccc(N2CCN(C(=O)c3c4c(nc5ccccc35)C(=O)N(C3CCCCC3)C4)CC2)c1C,-15,0%,x,x,x
Cc1nc2c(cnn2-c2ccccc2Cl)c(=O)n1-c1ccc(N2CCC(C)CC2)cc1,0,1%,i,5%,35µM*
Cc1[nH]c(=S)[nH]c(=O)c1CCOc1ccccc1,-81*,-1%,i,24%,5%
CC(C)(C)Cc1nnc(NC(=O)c2ccco2)s1,1,1%,i,18%,-13%
CCc1ccccc1NC(=O)CC(O)(C(=O)OC)C(F)(F)F (centres undefined),1,2%,i,-15%,6%
CCSc1nc2sc3c(c2c(=O)[nH]1)CC(C)(CC)OC3 (centres undefined),-6,0%,i,-6%,5%
COc1ccc(/C=C\c2onc(C)c2S(=O)(=O)N2CCC(C(=O)Nc3ccccc3OC)CC2)cc1,10,1%,x,x,x
CCOc1ncccc1C(=O)Nc1cc(C(F)(F)F)ccc1N1CCOCC1,15,0%,i,5%,2%
N#Cc1nc(COc2ccc(-c3ccccc3)cc2)oc1NCCCN1CCOCC1,-62*,1%,i,0%,2%
Cc1cc(-c2ccc(C)c(S(=O)(=O)Nc3cccc(C#N)c3)c2)on1,-24,1%,x,x,x
CCOC(=O)Cc1c(C)c2c(C)nn(-c3ccccc3)c2oc1=O,2,2%,-103%*,0%,-11%
Cc1ccc(C(=O)Nc2nc(=O)n(C(=O)c3ccccc3C)s2)cc1,-10,0%,i,1%,40µM*
CCn1c(SCc2ccc(C)cc2)nnc1C1CCN(S(=O)(=O)c2ccc(OC)cc2)CC1,-5,1%,-130%*,-21%,-22%
Cc1cc2nc(SCC(=O)Nc3nonc3C)c3c(c2cc1C)CCCC3,-3,3%,-91%*,14%,0%
O=C(NCc1nnc2c(C(F)(F)F)cc(Cl)cn12)c1cccnc1,4,16µM*,x,u,2%
O=C(Nc1ccc(C(O)(C(F)(F)F)C(F)(F)F)cc1)c1ccc(Cl)c([N+](=O)[O-])c1,-89*,-2%,i,-39%,35µM*
Cc1nn(-c2ccccc2)c(C)c1/C=N/n1cnnc1,-10,1%,i,-6%[15.4 µM],x
O=C(CO)[C@@H](O)[C@H](O)[C@@H](O)CO,-3,x,x,x,x
N#C/C(=C(/O)c1ccco1)c1nc2ccccc2s1,3,6%,i,-16%,35µM*
O=C(C#Cc1ccccc1)c1ccccc1,-107*,x,i,u,x
c1ccc2sc(-c3ccc4c(c3)OCO4)nc2c1,-14,7%,-112%*,17%,-3%
CC(=O)c1ccc(N2CCN(c3ncnc4c3cnn4-c3cc(Cl)ccc3C)CC2)cc1,-11,19%,x,x,x
COCCn1c(SCc2ccccc2F)nc2c([nH]c3ccccc32)c1=O,x,0%,x,x,x

# High-throughput results deposited in PubChem by National Center for Advancing Translational Sciences (NCATS).
